Records with an inconclusive call do not appear. Entries that show only a call come without a potency. Active and inactive are the calls of the source. Calls come from the whole dose curve; as a rule, active = well fitted cell-killing curve with a large enough effect; inconclusive = small, poorly fitted or top-dose-only effect, or effect the other way; inactive = no such curve, though single readings can be large or run the other way.

The experiment in a line: Viability qHTS for spleen associated tyrosine kinase inhibitor (SYKi) naive MV4-11 cells (AID 1963823). Note: nearly all actives have a fitted effect of over 40% in size. Conditions: MV4-11 AML viability, CellTiter-Glo luminescence, 72 h; series mostly up to 45 µM. The method in brief: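 In this viability screen, compounds acted on SYK inhibitor naive MV4-11 cells for three days (72 hr, 37 C). Remaining viable cells were measured by CellTiter-Glo luminescence following a 10 min room-temperature development.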
On the technique in general: In qHTS, concentration-response curves come from the screen itself.
With `C[N@@+]1(CC2CC2)CC[C@]23c4c5ccc(O)c4O[C@H]2C(=O)CC[C@@]3(O)[C@H]1C5`, the Potency entry is “inactive”.

On to `S=C(NC1CCCCC1)N1CCC(c2cnc[nH]2)CC1`, for which the Potency result was “inactive”.

For the molecule `CCC(C)(OC(C)=O)C(=O)O[C@H]1[C@H](OC(C)=O)C[C@@H]2[C@@](C)([C@@H]3C[C@H]4C=CO[C@H]4O3)[C@H](C)C[C@H](OC(C)=O)[C@@]2(COC(C)=O)[C@@]12CO2` (stereo not given in full), the Potency result was “inactive”.

As to `COc1cc(C(=O)O[C@H]2[C@@H]3C=CO[C@@H](O[C@@H]4O[C@H](CO)[C@@H](O)[C@H](O)[C@H]4O)[C@@H]3[C@@]3(CO)O[C@@H]23)ccc1O`, the Potency result is “inactive”.

Regarding `CC(=O)OC1CC(O)C(C)(C)C2CC(OC(C)=O)C3(C)C(CCC4(C)C(c5ccoc5)C(=O)C5OC543)C12C` (stereo not given), the Potency entry was “inactive”.

(Values after PubChem BioAssay (NCATS).)
